# Screening results from PubChem.
# MEKK2mut PB1 HTS: signal of MEK5 binding to mutant human MEKK2 PB1 domain; actives 0.35% (n = 290,000); bead flow cytometry, Alexa488-MEK5 binding to MEKK2 mutant; percent response, % at 10 µM; in the data active = percent response above about 24%, passing the limit was not always enough
# MEKK2wt PB1 HTS: raises or lowers MEK5 binding to wildtype human MEKK2 PB1 domain; binding response (% of control), % at 10 µM; AID 1531; bead flow cytometry, Alexa488-MEK5 binding to MEKK2 WT; actives lie on both sides; actives 1.1% (n = 290,000); Q9Y2U5; in the data active = binding response below about 67% or above about 130%
# MEKK3 PB1 HTS: modulators (inhibitors or enhancers) of MEK5 binding to human MEKK3 PB1 domain; Q99759; actives 1.4% (n = 290,000); binding response (% of control), % at 10 µM; AID 1529; bead-based flow cytometry, Alexa488-MEK5 binding to MEKK3; actives lie on both sides; 0 = blocked by unlabeled MEK5, 100 = vehicle;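 active = binding response more than 3 SD above or below the average of its plate-row segment, actives on both sides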;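 also: Alexa488 bead fluorescence after subtracting the streptavidin-only scavenger bead signal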
# UBC13 polyUb: human UBC13 polyubiquitination inhibition. P61088. UBC13 polyubiquitin chain formation, TR-FRET. inhibition, % at 20 µM. actives 0.47% (n = 330,000). AID 485273; in the data active = inhibition above about 45%, passing the limit was not always enough
# Target sequence (P61088 whole entry, looked up): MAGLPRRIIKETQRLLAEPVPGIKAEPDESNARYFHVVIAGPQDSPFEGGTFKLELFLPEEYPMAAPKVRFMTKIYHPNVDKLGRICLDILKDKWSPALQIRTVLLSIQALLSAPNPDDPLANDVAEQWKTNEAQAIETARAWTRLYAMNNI
# Hits are given with their value; - = inactive; . = not tested or not shown; [ ] = remark or other dose. Compounds with a hit are over-represented: about 2.3% of the library has one in this group of screens.
SMILES,MEKK2mut PB1 HTS,MEKK2wt PB1 HTS,MEKK3 PB1 HTS,UBC13 polyUb
NS(=O)(=O)c1ccc(CCNC(=O)CNC(=O)c2ccccc2F)cc1,-,-,-,-
O/C(=C\c1nc2ccccc2nc1/C=C(\O)c1ccccc1)c1ccccc1,-,20,-,-
COc1ccc(CCC(=O)Nc2ccc(Cl)c(S(=O)(=O)N3CCCC3)c2)cc1,-,-,-,-
CN1CCN(C(=O)c2cccc(-c3cc(O)c4ncccc4c3)c2)CC1,.,.,.,-
O=C1OC(c2cccs2)=N/C1=C\c1ccc(-c2ccccc2Cl)o1,82.0,62.0,-,.
CN(C)CCCN(C(=O)c1ccco1)c1nc2cc3c(cc2s1)OCO3,-,-,-,-
CCN(CC)CCN(C(=O)c1cc2ccccc2cc1OC)c1nc2ccc(F)cc2s1,-,140.0,-,-
O=C(Nc1ccc(Nc2ccncc2)cc1)c1ccc(Nc2ccnc3ccc([N+](=O)[O-])cc23)cc1,-,72.0[inhibitor],61.0[inhibitor],.
CN(C)c1nc(-c2cn(CCC#N)c3ccccc23)cs1,-,-15,-,-
COc1ccc(-c2csc(NC3CCCCC3)n2)c(OC)c1,-,-4.0[inhibitor],-,-
Cc1ccc(/C=C2/SC(=S)N(C3CCCCC3)C2=O)o1,-,56.0[inhibitor],-,-
COc1ccc(-c2csc(NC(=O)CN3C(=O)CCC3=O)n2)cc1,-,-,-,-
COc1ccc(C(OCC(O)CN(C)C2CCCCC2)c2ccc(OC)cc2)cc1 (configuration not stated),-,161.0,-,-
Cc1cccc(NC(=O)COC(=O)c2ccc(S(=O)(=O)N3CCCC3)cc2)c1,.,.,.,-
COc1ccccc1NS(=O)(=O)c1cc([N+](=O)[O-])ccc1N/N=C/c1c[nH]c2ccccc12,-,-1.0,-,-
O=C(NCCCN1CCOCC1)C1CC(=O)N(c2ccccc2)C1 (configuration not stated),-,-,-,-
Cc1cc(SCC(=O)c2ccc3c(c2)OCO3)nc2ccccc12,-,38.0,-,-
COc1ccc(NC(=O)c2cc(-c3ccccc3)nc3c2cnn3C(C)C)c(OC)c1,.,.,.,-
CCOC(=O)c1cc(-c2ccccc2)sc1NC(=O)C(C)Sc1nnc(N)s1 (configuration not stated),-,-,-,-
Cc1nc2cc(C(=O)OCC(=O)Nc3ccc(C#N)cc3)ccc2n1-c1ccccc1,-,-,-,-
Cc1cccc(CN2C(=O)/C(=C\c3ccc(C(=O)NCCCN4CCN(C)CC4)cc3)Oc3ccccc32)c1,36.0,162.0,-,67.8
C[C@H]1CN([C@@H](C)CO)C(=O)Cc2cc(NS(=O)(=O)c3cccs3)ccc2O[C@H]1CN(C)S(=O)(=O)c1cn(C)cn1,.,.,.,-
O=C(NC1CCCC1)c1ccc2c(c1)N(Cc1ccccc1)CCS2,-,-,-,-
COc1cccc(/C=C/c2nc3c(cnn3-c3ccccc3)c(=O)[nH]2)c1,93.0,.,-,-
COc1ccc(CN(C)C(=O)c2ccc(Cl)c(S(=O)(=O)NCc3cccnc3)c2)cc1F,.,.,.,-
SMILES,MEKK2mut PB1 HTS,MEKK2wt PB1 HTS,MEKK3 PB1 HTS,UBC13 polyUb
Cc1cccc(N2CCN(C(=O)c3ccc(NC(=O)C4CCCO4)cc3)CC2C)c1 (configuration not stated),-,-1.0[inhibitor],0.0[inhibitor],-
CCN1CCN(S(=O)(=O)c2cc(OCC(=O)NC3CCCCC3)c(C)cc2Cl)CC1,-,3.0[inhibitor],3.0[inhibitor],-
O=C(CCCOc1ccccc1)Nc1ccc(S(=O)(=O)Nc2ccccn2)cc1,-,-,-,-
CCOC(=O)Cc1csc(NC(=S)NC(=O)C(C)(C)C)n1,-,-,134.0,-
CCC1(CC)C(=O)C2=C3C1[C@H](C(=O)OC)C=C(C(=O)OC)C[C@H]3[C@H]1C(=O)NC(=O)[C@H]1[C@H]2C (some centres not stated),-,-,-,-
O=C(O)COc1ccccc1/C=N/NC(=O)Cc1ccccc1,-,-12.0,-,-
Cc1cc(NC(=O)CC2CCCC2)ccc1Br,-,-,-,-
S=C1NC2(CCCCC2)N=C1c1ccccc1,-,-,-,-
Cc1cccc(C)c1OCC(=O)NNC(=S)NC(=O)C1CC1,-,-,-,84.9
O=C(NNC(=O)c1cccnc1SCc1cccc([N+](=O)[O-])c1)c1ccc(F)cc1,-,-,-,-
Fc1ccc(N2CCN(c3ncnc4c3nnn4Cc3ccccc3Cl)CC2)cc1,-,-,71.0[inhibitor],-
Cc1noc(NS(=O)(=O)c2ccc(NC(=O)c3nn(-c4ccccc4)ccc3=O)cc2)c1C,-,-,-,-
COc1ccc(NC(=S)N(CCCN2CCCC2)Cc2cccn2Cc2ccc(Cl)cc2)cc1Cl,161.0,293.0,-,-
Cc1ccc2c(c1)C1CCCC3C1N2CC(=O)N3Cc1ccccc1 (configuration not stated),-,18,-,-
CC(C)=CCC/C(C)=C/CCC(C)NCCN1CCNCC1 (configuration not stated),48,224,-,-
Cc1[nH]c2ccccc2c1/C=C/C(=O)c1ccccc1,180,16,150,-
c1cncc(CSc2nnc3ccc(-c4cccs4)nn23)c1,-,-,-,-
Oc1ccc(Cl)cc1C1=NNC(c2ccc(Cl)cc2)C1 (configuration not stated),-,-,135.0,-
CCCNC(=O)NC(=O)COC(=O)c1cccc(NS(=O)(=O)c2ccc(F)c(F)c2)c1,-,-,-,-
CCOC(=O)[C@@H]1[C@H]2COc3cc(OC)ccc3[C@@H]2N2C(=O)N(c3ccc(F)cc3)C(=O)[C@@]12C,.,.,.,-
Cc1ccccc1Nc1nc(N)c2ccccc2n1,-,173.0,161.0,-
O=C(CSc1nnc(CNc2cccc(Cl)c2)o1)OC1CCCCC1,-,-,-,-
COc1cc(NC(=O)c2ccccc2)c(OC)cc1Cl,-,-,-,-
COc1ccc(CN(C)CC(O)COC(c2ccc(OC)cc2)c2ccc(OC)cc2)cc1 (configuration not stated),-,147.0,-,-
O=S(=O)(NC(=S)NC1CCCCC1)c1cccs1,-,-,-,-
COc1ccc2c([N+](=O)[O-])c(Cl)[nH]c2c1,-,-6.0,-,-
CCOc1ccc(/C=C/C2=Cc3c(sc(NC(=O)CSc4n[nH]c(N)n4)c3C#N)C(C)(C)C2)cc1,-,31.0,-,-
COC(=O)c1c(NS(=O)(=O)Cc2ccccc2)sc2c1CCCC2,-,-,-,-
N#Cc1ccc(CN2CCN(c3ccc(S(=O)(=O)N4CCCC4)cn3)CC2)cc1,.,.,.,-
